Experimental data as given in the supplement of paper PMC10338343.
± gives the standard deviation.

Test system: EfPiwi piRISC loaded with L1MC piRNA (26 nt)
Assay: pre-steady-state target cleavage rate (min^-1); auxiliary factor: 500 nM Ephydatia muelleri Gtsf1; guide: L1MC piRNA 5'p-UAACUAAAUACUAUGCAAGCUGUAGG; MIWI and MILI are mouse PIWI proteins and EfPiwi is from a freshwater sponge; tags in brackets are library labels; higher = faster piRNA-guided slicing of the target
Description: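 Cleave-'n-Seq: a library of target RNAs (target site in constant flanks) at […] was incubated with 1 nM active freshwater sponge Ephydatia fluviatilis Piwi piRISC (synthetic 5'-monophosphorylated piRNA guide) with or without 500 nM EmGtsf1 at 33 °C for 1 min to 16 h. Uncleaved targets were sequenced and the pooled three trials fitted to a burst-and-steady-state model to give the pre-steady-state cleavage rate (min^-1). Sequence is the target site only. Fits with R² ≤ 0 are excluded.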

| Sequence | pre-steady-state target cleavage rate |
| --- | --- |
| UCCUGGAUGUGCUUGCAUAGUAUUUAGCUA | 0.00363 ± 0.0021 |
| UCCUGCUACAGCUUGCAUAGUAUUUACUAA | 0.0025 ± 0.0024 |
| UCCUGCUACAGCAUGCUUAGUAUUUAGUUA | 0.0122 ± 0.0038 |
| UCCUGCUACUGCUAGCAUAGUAUUUAGUUA | 0.0129 ± 0.0034 |
| UCCUGGUACAGCUUGCAUAGUAAUUUGUUA | 0.00282 ± 0.0025 |
| UCCUGCUACAGCUAGCAUAGUAUAUAGUUA | 0.00485 ± 0.0017 |
| UCCUGGUACAGCAUGCAUACUAUUUAGUUA | 0.00483 ± 0.0019 |
| UCCUGGAACAGCUUGGAUAGUAUUUAGUUA | 0.0302 ± 0.0072 |
| UCCUCCUACAGCUUGCAUACUAUUAAGUUA | 0.00391 ± 0.0027 |
| UCCUCCUACAGCUUGGAUAGUAUUUAGAUA | 0.00474 ± 0.0018 |
| UCCUGGAUCACCUUGCAUAGUAUUUAGUUA | 0.018 ± 0.0063 |
| UCCUCCUACAGCUUGUCAUAGUAUUUAGUUA | 0.0546 ± 0.016 |
| UCCUCCUACAUCUUGCAUAGUAUUUAGUUA | 0.0662 ± 0.02 |
| UCCUCCUACAGCUUGCAUAGUUUUUAGAUA | 0.00341 ± 0.0022 |
| UCCUGCUACAGCUUGCAUAGUUUUUAGAAA | 0.00343 ± 0.0019 |
| UCCUGCUACAGCUUGCAUAGAAAUUAGUUA | 0.0026 ± 0.0021 |
| UCCUCCUACAGCUUGCACUAGUAUUUAGUUA | 0.0137 ± 0.0056 |
| UCCUGGAUCAGCAUGCAUACUAUUUAGUUA | 0.00409 ± 0.0018 |
| UCCUGGUACAGCUUGCUUAGUAUUUAGAUA | 0.00305 ± 0.0025 |
| UCCUGGAUGAGCUUGCAUAGUAAAUAGUUA | 0.00329 ± 0.0025 |

| Sequence | pre-steady-state target cleavage rate |
| --- | --- |
| UCCUGCUACAGCAUGCAUAGUAUUUAGAUA | 0.00378 ± 0.0015 |
| UCCUCCUAGAGCAUGCAUAGUAUUUAGUUA | 0.0163 ± 0.0058 |
| UCCUGGAUGUGGUUGCAUAGUAAUUAGUUA | 0.00754 ± 0.0039 |
| UCCUGCUACAGCUUGCAUAGUUUAUAGUUA | 0.00312 ± 0.0027 |
| UCCUGGAUCAGCUUGUAUAGUAUUUAGUUA | 0.104 ± 0.021 |
| UCCUGCUACACUUGCAUAGUAUUUAGUUA | 0.00903 ± 0.0027 |
| UCCUGGUAACAGCUUGCAUAGUAUUUAGUUA | 0.0495 ± 0.011 |
| UCCUGGAUGUCGUUGCAUAGAUAAAUCAAA [g11:g18:cont:t1A] | < 0.0001 |
| UCCUGGAUGAGCUUGCAUAGUAUUCAGUUA | 0.00256 ± 0.0023 |
| UCCUGGAUGUGCUUGCAUACUAUUUAGUUA | 0.0112 ± 0.0036 |
| UCCUGGAUGUGCUUUCAUAGUAUUUAGUUA | 0.0041 ± 0.0024 |
| UCCUGCUACUGCUUGCAUAGUAUUUAGUUA | 0.00883 ± 0.003 |
| UCCUCCUACACGAUGCAUAGUAUUUAGAAA | 0.00369 ± 0.0021 |
| UCCUGGAUGAGCUAGCAUAGUAUUUAGUAA | 0.00419 ± 0.0024 |
| UCCUGGAACAGCUUGCAUAGUUUUUAGAAA | 0.00413 ± 0.0021 |
| UCCUGCUACAGCUUGCAUAGUAUUUUCUUA | 0.00359 ± 0.002 |
| UCCUGGUACAGCUUGGAUAGUAUAUAGUUA | 0.00702 ± 0.0025 |
| UCCUGGUACAGCUAGCAUAGUAUUUAGUUA | 0.0085 ± 0.0027 |
| UCCUGGAUGUCGAUGCAUAGUAUUUAGUUUA | 0.00642 ± 0.0029 |
| UCCUGCUUCAGCUUGCAUACUAUUUAGUUA | 0.00801 ± 0.0025 |
